Source: ChEMBL document CHEMBL3988442, “University of Dundee, Small-Polar-MMV Screening Library” (2021)
The campaign covered roughly 48,000 compounds. About 13,000 (27%) showed an effect of 50% or more. This is one part of the list.

Each compound was assayed on Wolbachia pipientis (assay: Anti-Wolbachia Cell-Based Screen). Details: 5 µM.
Type: functional
Set-up: scale not given: in the data most compounds retested in dose-response had high values

Structure (SMILES)	Percent Effect
Cc1cccc(CN2C[C@@H]3CN(C(=O)c4ccsc4)C[C@@H]3C2=O)c1	0.6245%
COc1cccc(CC2(C(=O)O)CCN(c3ccc(Cl)cn3)CC2)c1	-33.64%
COc1ccc2cc(-c3n[nH]cc3CN3CCSCC3)ccc2c1	-6.074%
O=C(c1cccc2ncccc12)N1CCCN(c2cccnn2)CC1	-3.765%
Cn1cc(-c2cnc3n2CCC32CCN(S(C)(=O)=O)CC2)cn1	7.243%
c1cc(CNCc2ccnc(N3CCOCC3)c2)c2c(c1)OCCCO2	13.14%
CN(C)C(=O)c1cc2c(nc1NCC1CC1)CCNCC2	103.6%
Cc1cnccc1NCCn1ccnc1C1CCCCC1	3.788%
Cn1nc(Cn2cccc2)c2c1CN(Cc1ccsc1)C2.O=C(O)C(F)(F)F	0.5842%
COCCOc1ccnc(-c2noc([C@@H]3CCCN3CC(C)C)n2)c1	-7.911%
Cc1nn(C)c(C)c1CCC(=O)N1CCc2sccc2C1	7.197%
Cc1nc(C)n(CC(C)C(=O)N2CCCN(C3CCCC3)CC2)n1 (stereo not drawn)	-15.63%
COc1cc(C(=O)N2CCO[C@H]3[C@H](OCC4CC4)CC[C@@H]32)ccc1F	35.93%
Cc1cc(C)n(CC(=O)N2CCC(NS(=O)(=O)c3ccccc3)CC2)n1	-8.172%
O=C(NCc1cccnc1-n1cccn1)C1CC(=O)N(CC2CC2)C1 (stereo not drawn)	-9.395%
Cc1nn(C)c(N(C)C)c1CNCc1cccc(OCCN(C)C)c1	-12.69%
CC(C)c1nc(CNc2ccc(CNS(C)(=O)=O)cc2)cs1	-10.73%
NC(=O)c1cccc2nc([C@H]3CCN(Cc4ccccc4F)C3)[nH]c12	1.754%
O=C1CC(c2cccs2)c2cnn(C3CCCC3)c2N1 (stereo not drawn)	48.91%
COc1ccccc1CNc1ncc(-c2cc(C)no2)c(C(C)C)n1	92%
CS(=O)(=O)N1CC[C@H](c2nc3ccc(C(F)(F)F)cc3[nH]2)C1	11.72%

Structure (SMILES)	Percent Effect
CC(C)CC(=O)N1CC(=O)c2sc(NC3CCCCC3)nc2C1	104.9%
CCN1CCN(c2ccc(C(=O)NCc3cc(C)no3)cc2F)CC1	-18.85%
CN1CCCN(C(=O)c2ccc3c(c2)nc(N2CCOCC2)n3C)CC1	16.47%
CCN(Cc1nccn1C)C(=O)c1ccc(NCC(C)C)nc1	-32.37%
CC(C)(C)n1nnnc1CN(Cc1ccccc1)Cc1ccccc1Cl	144.9%
CC/N=c1\nc(NCC)nc2n1C(O)(Nc1cc(C)ccc1C)CS2 (stereo not drawn)	165.1%
O=C(c1ccoc1)N1CCO[C@]2(CCC[C@@H]2COCc2ccncc2)C1	-6.569%
CCN1CCCC1CNCc1cc2ccccc2[nH]c1=O (stereo not drawn)	105.7%
COc1cccc(CN(C)C(=O)CCC(=O)c2ccccc2)c1OC	-10.25%
COCc1ccc(C(=O)N2CCN(CC3CC3)[C@@H]3CS(=O)(=O)C[C@@H]32)o1	-14.33%
CS(=O)(=O)c1ccc(NC(=O)CSc2ccc3c(c2)CCC3)cn1	7.446%
Cc1nn(C)c(C)c1CCC(=O)Nc1cccn(C)c1=O	0.3485%
O=C(NC1CC1)N1CCCC2(CCCCN2)C1.O=C(O)C(F)(F)F (stereo not drawn)	-8.648%
O=c1[nH]c(N2CCCCC2)nc2c1CCN(Cc1cccnc1)C2	95.47%
CS(=O)(=O)N1CCC(NC(=O)COc2ccc(Br)cc2Cl)CC1	124.9%
CNC(=O)Nc1cnc2cc(Cl)ccc2c1O	96.42%
O=C(Nc1ccc(CCN2CCC(O)CC2)cc1)C1CCOCC1	8.941%
c1ccc2sc(N3CCCC(Cn4cncn4)C3)nc2c1 (stereo not drawn)	2.326%
CCN1CCC2(CC1)CN(C(=O)c1cccnc1)c1ccc(Cl)cc12.O=C(O)C(F)(F)F.O=C(O)C(F)(F)F	116.9%
Cc1ccc(N2CCCC(NCC(=O)NC3CCOCC3)C2)nn1 (stereo not drawn)	0.2085%
CC(C)CN1CCC2(C=C(C(=O)N(C)C)c3ccccc32)CC1.O=C(O)C(F)(F)F	90.84%

Structure (SMILES)	Percent Effect
COc1ccc(CNC(C)c2cccc(Cl)c2)c(OC)c1OC (stereo not drawn)	0.8374%
Cc1nn(C)c(C)c1CC(C)NC(=O)NCc1ccn(C(C)C)n1 (stereo not drawn)	14.28%
COc1ccc(OC)c(S(=O)(=O)NC(=O)C(C)OC)c1 (stereo not drawn)	1.842%
CCn1c(C)nnc1CN(C)C1CCN(CCn2cccn2)C1 (stereo not drawn)	0.3298%
Cc1ccc(N2CCCc3sc(C(=O)NCc4ccc(C)o4)nc32)nn1	-0.9915%
COc1cc(C(C)=O)ccc1SCC(=O)Nc1ccccn1	-8.38%
O=C(CC1CCc2ccccc21)NC1(C(=O)O)CCOCC1 (stereo not drawn)	-1.321%
CC(C)N(CCNCc1ccc(C#N)cc1)C1CC1	-21.35%
Cc1nc(NCc2noc(C3CCCO3)n2)c2sccc2n1 (stereo not drawn)	146.8%
CCOCc1ccccc1CNc1ccc2nncn2n1	-4.273%
N#Cc1cccc(N2CCC(c3nccn3Cc3cscn3)CC2)n1	19.37%
Cc1cc(CNC(=O)CC2CN(C(=O)OC(C)(C)C)C2)ccc1F	-41.83%
CCn1nc(C)cc1C(=O)NCc1nc(C)cc(C)n1	-9.292%
Cc1cc(CNCC2(O)CCOCC2)ccc1Br	-3.743%
Cc1ncccc1C(=O)NC1(c2cccc(F)c2)CCOCC1	-2.77%
CC(C)Cc1cc(C(=O)NC(C)C)[nH]n1	116%
CCC1CN(CCNC(C)=O)CCN1CCOC (stereo not drawn)	1.458%
Cc1nnc2ccc(N3CCN(Cc4nccn4C)CC3)nn12	-5.258%
CCS(=O)(=O)NC1CCc2c(ccc(=O)n2CC2CC2)C1 (stereo not drawn)	2.839%
CC(O)CN(C)C(=O)CCNC(=O)OC(C)(C)C (stereo not drawn)	96.59%
O=C(CCN1CCOC(Cn2cccn2)C1)NC1CCCCC1 (stereo not drawn)	137.8%
